This is an account of results in PubChem BioAssay (Tox21).

In assay [1] the target is Aryl hydrocarbon receptor (Homo sapiens) (UniProt P35869). The assay can be described thus: qHTS assay to identify small molecule that activate the aryl hydrocarbon receptor (AhR) signaling pathway (AID 743085). Further: nearly all actives have a fitted effect of over 15% in size. Further: potency means the concentration at half of the fitted maximal effect.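 On activation: HG2L7.5c1 human HepG2 liver cells with stably integrated DRE-driven firefly reporter; series mostly up to about 70 µM.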 The method, boiled down: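 AhR agonist activity is inferred from enhanced light output of a DRE-controlled firefly luciferase reporter in HepG2 cells, measured with ONE-Glo following 24 h treatment at 37C.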

Assay [2] can be described thus: qHTS assay to identify small molecule that activate the aryl hydrocarbon receptor (AhR) signaling pathway - cell viability counter screen (AID 743086). Further: nearly all actives have a fitted effect of over 45% in size. Further: potency means the concentration at half of the fitted maximal effect. The gist of the method:
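HepG2-AhR-luc (HG2L7.5c1) cells, 4000/well, treated 24 h at 37 C with compound; viability measured as CellTiter-Fluor fluorescence after 30 min in the same wells as the luciferase read.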

The target of assay [3] is Peroxisome proliferator-activated receptor gamma (Homo sapiens) (UniProt P37231). The assay can be described thus: qHTS assay to identify small molecule agonists of the peroxisome proliferator-activated receptor gamma (PPARg) signaling pathway (AID 743094; active means well fitted activation curve with a large enough effect in the signal ratio in the repeat runs, not every such curve was filed as active; the % refers to the signal ratio). The method, boiled down: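 Beta-lactamase FRET fluorescence was the read-out after a 1 h room-temperature substrate step, following 17 h compound treatment at 37C of HEK293H cells expressing a UAS-driven bla reporter responsive to PPARg.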

The target is the same in assay [4]. Kind of assay: qHTS assay to identify small molecule antagonists of the peroxisome proliferator-activated receptor gamma (PPARg) signaling pathway (AID 743191; calls by dose curve; further: series mostly up to about 63 µM; nearly all actives have a fitted effect of over 30% in size). The gist of the method: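 GeneBLAzer PPARg UAS-bla HEK293H cells, 5 h post-plating, exposed to compounds 17 h at 37C. LiveBLAzer B/G FRET substrate added for 1 h at room temperature; beta-lactamase reporter read by fluorescence intensity.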

Assay [5] in a line: qHTS assay to identify small molecule antagonists of the peroxisome proliferator-activated receptor gamma (PPARg) signaling pathway - cell viability counter screen (AID 743194). Further: nearly all actives have a fitted effect of over 55% in size. Further: potency means the concentration at half of the fitted maximal effect. Particulars: Potency: co-treated with 50 nM rosiglitazone unless noted. The gist of the method: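 Cytotoxicity counter screen in PPARg-bla HEK293H cells, same wells as reporter assay. Compounds plus 50 nM rosiglitazone (final) for 17 h at 37 C, then viability read by CellTiter-Glo luminescence.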

A short description of assay [6]: qHTS assay for small molecule agonists of the antioxidant response element (ARE) signaling pathway - cell viability counter screen (AID 743203; calls by dose curve; further: nearly all actives have a fitted effect of over 55% in size; further: potency means the concentration at half of the fitted maximal effect). The gist of the method: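 HepG2 cells carrying ARE-driven beta-lactamase; 2,000 cells/well; 5 hrs plating; compound pinned from DMSO; 16 hrs 37C/5% CO2; CellTiter-Glo added; 30 min RT; luminescence.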
A short description of assay [7]: qHTS assay for small molecule activators of the heat shock response signaling pathway - cell viability counter screen (AID 743209). Further: nearly all actives have a fitted effect of over 50% in size. Further: potency means the concentration at half of the fitted maximal effect. The method, boiled down:
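Luminescence from CellTiter-Glo, added after the beta-lactamase FRET read, gave the viability signal. Cells were HSE-bla HeLa treated with DMSO-dissolved compounds for 5 h at 37 C following overnight plating.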

Assay [8] in a line: qHTS assay for small molecule activators of the heat shock response signaling pathway (AID 743210; active means well fitted activation curve with a large enough effect in the signal ratio in the repeat runs, with a control signal flat, not every such curve was filed as active; the % refers to the signal ratio; further: series mostly up to about 63 µM). The method, boiled down:
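HSE-bla HeLa cells (beta-lactamase reporter under heat shock response elements), plated overnight, then exposed to compounds 5 h at 37 C; LiveBLAzer B/G FRET substrate added, 2.5 h at room temperature, fluorescence intensity read.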

Assay [9] can be described thus: qHTS assay to identify small molecule agonists of the peroxisome proliferator-activated receptor delta (PPARd) signaling pathway - cell viability counter screen (AID 743211). Further: nearly all actives have a fitted effect of over 55% in size. Further: potency means the concentration at half of the fitted maximal effect. The gist of the method:
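qHTS cell viability: PPARd-bla HEK293H; 17 h cpd, 37C; CellTiter-Glo, luminescence at 30 min RT.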

Assay [10] in a line: qHTS assay for small molecule agonists of the antioxidant response element (ARE) signaling pathway (AID 743202; active means well fitted activation curve with a large enough effect in the signal ratio in the repeat runs, not every such curve was filed as active; the % refers to the signal ratio; further: potency means the concentration at half of the fitted maximal effect). The gist of the method: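 ARE-bla HepG2 cells (beta-lactamase reporter under the antioxidant response element), plated 5 hours, then exposed to compounds 16 hours at 37 C. LiveBLAzer B/G FRET substrate added for 2 hours at room temperature; fluorescence intensity read.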

Where “and” joins values, the source holds several entries; their conditions need not be identical. Equal values may be shown once. Records with an inconclusive call do not appear. Calls of active or inactive are those of the source. Unless noted, the call rests on the fitted dose curve; in most records, active means well fitted curve in the direction sought with a large enough effect in the repeat runs; inconclusive means weak or mixed curves; inactive means no such curve, though single readings can be large; an effect the other way counts as inactive or inconclusive.

Aryl hydrocarbon receptor (Homo sapiens), sequence (P35869 whole entry, looked up): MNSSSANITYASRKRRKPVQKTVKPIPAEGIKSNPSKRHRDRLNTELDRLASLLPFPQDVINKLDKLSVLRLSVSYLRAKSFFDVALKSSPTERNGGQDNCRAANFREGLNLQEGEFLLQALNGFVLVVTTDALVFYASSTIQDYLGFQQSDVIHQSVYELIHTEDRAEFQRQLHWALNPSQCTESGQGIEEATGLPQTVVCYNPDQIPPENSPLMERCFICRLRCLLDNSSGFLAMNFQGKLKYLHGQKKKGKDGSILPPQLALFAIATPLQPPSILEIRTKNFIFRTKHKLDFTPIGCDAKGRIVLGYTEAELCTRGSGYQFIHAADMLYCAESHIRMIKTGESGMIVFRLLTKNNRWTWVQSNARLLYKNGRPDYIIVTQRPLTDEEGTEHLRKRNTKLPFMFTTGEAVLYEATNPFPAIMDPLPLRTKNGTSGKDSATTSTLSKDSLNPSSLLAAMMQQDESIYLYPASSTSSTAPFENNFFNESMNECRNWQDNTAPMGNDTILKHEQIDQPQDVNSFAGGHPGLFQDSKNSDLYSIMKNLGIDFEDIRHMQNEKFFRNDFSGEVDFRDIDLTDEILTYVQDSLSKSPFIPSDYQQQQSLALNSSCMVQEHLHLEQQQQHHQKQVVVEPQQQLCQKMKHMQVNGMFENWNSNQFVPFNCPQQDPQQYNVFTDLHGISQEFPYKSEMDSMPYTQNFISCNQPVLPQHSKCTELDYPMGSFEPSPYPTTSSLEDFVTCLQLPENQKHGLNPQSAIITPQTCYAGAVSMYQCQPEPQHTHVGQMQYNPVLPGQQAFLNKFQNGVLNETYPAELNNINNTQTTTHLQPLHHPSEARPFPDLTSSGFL
Peroxisome proliferator-activated receptor gamma (Homo sapiens), sequence (P37231 whole entry, looked up): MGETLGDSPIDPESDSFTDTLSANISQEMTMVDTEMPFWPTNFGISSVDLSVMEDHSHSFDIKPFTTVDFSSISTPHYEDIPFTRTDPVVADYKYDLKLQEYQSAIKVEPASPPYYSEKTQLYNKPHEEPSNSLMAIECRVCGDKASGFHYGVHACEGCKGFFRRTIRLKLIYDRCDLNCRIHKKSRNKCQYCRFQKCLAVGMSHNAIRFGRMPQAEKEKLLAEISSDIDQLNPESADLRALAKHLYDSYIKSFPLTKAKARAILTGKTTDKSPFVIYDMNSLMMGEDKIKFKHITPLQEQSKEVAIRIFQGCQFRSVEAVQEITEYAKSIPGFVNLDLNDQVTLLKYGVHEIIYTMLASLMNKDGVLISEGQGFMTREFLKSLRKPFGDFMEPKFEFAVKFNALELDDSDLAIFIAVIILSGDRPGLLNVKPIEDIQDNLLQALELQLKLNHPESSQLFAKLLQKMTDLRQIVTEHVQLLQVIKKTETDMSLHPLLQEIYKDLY

Take `Fc1cccc(Cl)c1CCl`: the Potency entry in [1], in [2], in [3], in [4], in assay [5] and in assay [6] was “inactive” throughout. Besides, the Potency result in [7], in assay [8] and in [9] was “inactive” throughout.

As for `COc1ccc(OC)c(CC(C)N)c1` (stereo not drawn), the Potency entry in assay [1], in assay [2], in assay [3], in assay [4], in [5] and in assay [10] was “inactive” throughout. The Potency result in [7], in [8] and in assay [9] was “inactive” in each case.

Take `FC(F)(F)c1cccc(C2=CCN(CCc3ccc4ccccc4c3)CC2)c1`: the Potency result in [1], in assay [2], in assay [3], in [5], in assay [6] and in [7] was “inactive” each time. For the same molecule, the Potency entry in assay [8] and in assay [9] was “inactive” in each case.

In the case of `CC(C)OS(C)(=O)=O`, the Potency entry in assay [1], in [2], in [3], in [4], in assay [5] and in assay [10] was “inactive” throughout. Further, the Potency result in assay [6], in [7], in [8] and in assay [9] was “inactive” throughout.

As for `O=[N+]([O-])c1cc([N+](=O)[O-])c2ccccc2c1`, the Potency in assay [1] was 16.3 µM (active). Besides, the Potency result in assay [2] was “inactive”.

With `C[C@H]1CC[C@@H]2[C@@H](C)[C@H]3[C@H](C[C@H]4[C@@H]5CC=C6CC(O[C@@H]7O[C@H](CO)[C@H](O)[C@H](O[C@@H]8O[C@H](CO)[C@@H](O)[C@H](O)[C@H]8O)[C@H]7O[C@H]7O[C@@H](C)[C@H](O)[C@@H](O)[C@H]7O)CC[C@]6(C)[C@H]5CC[C@]34C)N2C1` (stereo partly drawn), the Potency entry in [1], in assay [2] and in assay [3] was “inactive” in each case. For the same molecule, the Potency was 8.99 µM (active) in [5], 7.94 µM (active) in assay [6], 16 µM (active) in [7] and 1.43 µM (active) in [9].

As to `CC(C)CCCCCOC(=O)c1ccccc1C(=O)OCCCCCC(C)C`, the Potency entry in [1], in assay [2], in assay [3], in assay [4], in assay [5] and in [10] was “inactive” in each case. Further, the Potency result in assay [6], in assay [7], in assay [8] and in assay [9] was “inactive” throughout.

Consider `O=[N+]([O-])c1ccc(Oc2ccc(C(F)(F)F)cc2[N+](=O)[O-])cc1`, for which, in assay [1], the Potency was 30.6 µM (active). The Potency result in assay [2], in assay [3], in assay [5], in assay [6], in assay [7] and in assay [8] was “inactive” throughout. In [9], the Potency result is “inactive”.

Consider `Clc1ccc(-c2ccc(Cl)c(Cl)c2Cl)c(Cl)c1Cl`, for which the Potency result in assay [1], in assay [2], in [3], in assay [4] and in assay [7] was “inactive” each time. Moreover, the Potency in assay [9] was 20.8 µM (active).

As for `COc1cc(N)c(Cl)cc1C(=O)NC1CN2CCC1CC2` (stereo not drawn), the Potency result in [1], in assay [2], in [3], in assay [5], in assay [10] and in [8] was “inactive” each time. Further, in assay [9], the Potency result was “inactive”.

Turning to `COP(=O)(OC)SCn1c(=O)oc2cc(Cl)cnc21`, the Potency in assay [1] is 43.3 µM (active). The Potency entry in assay [2], in [3], in [5], in [8] and in assay [9] was “inactive” throughout.

In the case of `CC(Cc1ccc(C(C)(C)C)cc1)CN1C[C@@H](C)O[C@@H](C)C1` (stereo partly drawn), the Potency result in assay [1], in assay [2], in assay [3], in assay [7] and in assay [8] was “inactive” in each case. In addition, the Potency in assay [5] was 49 µM (active).

With `CCN(CC)c1c([N+](=O)[O-])cc(C(F)(F)F)c(N)c1[N+](=O)[O-]`, the Potency result in assay [1], in assay [2], in [3], in assay [4], in [5] and in assay [10] was “inactive” each time. Also, the Potency entry in [6], in assay [7], in assay [8] and in [9] was “inactive” in each case.

Turning to `Cc1cc(C(F)(C(F)(F)F)C(F)(F)F)ccc1NC(=O)c1cccc(I)c1C(=O)NC(C)(C)CS(C)(=O)=O`, the Potency result in assay [1], in [2], in [3], in assay [4], in assay [5] and in assay [6] was “inactive” in each case. Also, the Potency result in [7] was “inactive”.

On to `C1CCC2CCCCC2C1` (stereo not drawn), for which the Potency result in assay [1], in [2], in assay [3], in assay [5], in [6] and in [7] was “inactive” in each case. Besides, the Potency entry in assay [8] and in assay [9] was “inactive” each time.

With `CC(=O)c1cc(C(C)(C)C)cc2c1CCC2(C)C`, the Potency entry in [1], in assay [2], in assay [3], in assay [4], in assay [5] and in assay [10] was “inactive” each time. For the same molecule, the Potency entry in [6] was “inactive”.

Turning to `CCCCCCCCCC[N+](C)(C)CCCCCCCCCC`, the Potency result in assay [1] and in [2] was “inactive” each time. The Potency was 15.5 µM (active) in [5], 43.3 µM (active) in [6], 34.7 µM (active) in assay [7] and 21.9 µM (active) in assay [9].

In the case of `O=C1NCN(c2ccccc2)C12CCN(CC1COc3ccccc3O1)CC2` (stereo not drawn), the Potency result in assay [1], in assay [2], in assay [3], in assay [10], in [6] and in assay [7] was “inactive” each time. The Potency result in [8] is “inactive”.

Take `CCCCCCCCCCCCCC[P+](CCCCCC)(CCCCCC)CCCCCC` (tested in a mixture with another compound): in assay [1], the Potency result is “inactive”. Besides, the Potency is 27.3 µM (active) in assay [2]; 0.49 µM (active) in assay [5]; 10.9 µM (active) in [6]; 3.47 µM (active) in assay [7]; 2.46 µM (active) in assay [9].

As to `O=[N+]([O-])O.O=[N+]([O-])O.[Cd]`, the Potency entry in [1] and in assay [7] was “inactive” each time. Besides, the Potency in [2] was 1.93 µM (active); in assay [5] it was 0.155 µM (active); in assay [6], 0.611 µM (active); in [9], 1.95 µM (active).

Turning to `Cc1cc(N=Nc2ccccc2C)ccc1N`, the Potency in assay [1] was 7.7 µM (active) and 4.33 µM (active); in [2], 5.45 µM (active) and 2.73 µM (active). The Potency result in assay [5], in assay [6] and in assay [7] was “inactive” each time.

Regarding `CCCCCCCCCBr`, the Potency entry in assay [1], in [2], in assay [5], in assay [10], in assay [7] and in assay [8] was “inactive” each time. For the same molecule, the Potency result in assay [9] is “inactive”.

For `CC1(c2ccc(Oc3ccccc3)cc2)OC(=O)N(Nc2ccccc2)C1=O` (stereo not drawn), the Potency result in assay [1] and in assay [2] was “inactive” each time. Moreover, the Potency is 8.76 µM (active) in assay [5], 615 nM (active) in assay [10], 34.9 µM (active) in assay [7] and 49.3 µM (active) in assay [9].
